Out of some 220,000 compounds screened, about 16,000 (7.3%) were called active. Another 25% or so got no clear call; they are omitted. Calls come from the whole dose curve; as a rule, active = well fitted inhibition curve with a large enough effect (not every such curve was filed as active); inconclusive = small, poorly fitted or top-dose-only effect, or another doubt; inactive = no such curve, though single readings can be large or run the other way. The full list was thinned out, with actives kept by preference.
target: Aldehyde dehydrogenase 1A1 (Homo sapiens) (UniProt P00352); assay: qHTS Assay for Inhibitors of Aldehyde Dehydrogenase 1 (ALDH1A1); settings: Purified ALDH1A1, NADH fluorescence, propionaldehyde substrate; series mostly up to 75.3 µM;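 for activity, negative = inhibition: plate controls were no enzyme wells and a reference inhibitor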
Sequence (P00352 whole entry, looked up): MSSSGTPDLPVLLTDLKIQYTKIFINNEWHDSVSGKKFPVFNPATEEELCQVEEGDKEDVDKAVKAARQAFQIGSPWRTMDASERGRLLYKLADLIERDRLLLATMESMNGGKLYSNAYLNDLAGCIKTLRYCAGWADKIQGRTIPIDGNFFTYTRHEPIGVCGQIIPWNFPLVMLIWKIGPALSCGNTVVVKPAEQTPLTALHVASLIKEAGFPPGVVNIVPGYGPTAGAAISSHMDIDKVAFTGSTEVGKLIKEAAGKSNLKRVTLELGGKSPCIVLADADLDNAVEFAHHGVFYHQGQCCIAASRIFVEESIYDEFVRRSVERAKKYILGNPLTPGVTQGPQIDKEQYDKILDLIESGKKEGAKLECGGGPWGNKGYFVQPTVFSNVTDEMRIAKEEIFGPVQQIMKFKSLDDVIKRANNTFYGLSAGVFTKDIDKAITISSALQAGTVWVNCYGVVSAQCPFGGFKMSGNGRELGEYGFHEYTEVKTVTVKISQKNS
Potency is the fitted concentration of half-maximal effect.

Potency, inactive:
Cc1cc(C)cc(OCC(=O)Nc2ccc(S(=O)(=O)Nc3ccccn3)cc2)c1
CCSc1sc(CC)cc1C=O
Cc1ccc(S(=O)(=O)N(C)c2ccc(OCC(=O)NC3=NCCS3)cc2)cc1
Cn1c(=O)n(C)c2cc(NS(=O)(=O)c3ccc(F)cc3)ccc21
CC(=O)Cn1ncc(N2CCOCC2)c(Br)c1=O
CC(NC(=S)Nc1ccc(OC(F)F)cc1)c1ccc(F)cc1 (centres undefined)
O=C(CCS(=O)(=O)Cc1ccccc1)Nc1ccc2c(c1)OCCO2
Cc1ccc(-n2nc3cc(Cl)c(NC(=O)c4ccco4)cc3n2)cc1
Cc1ccccc1-c1ccc(C(=O)O)s1
Clc1cccc(-c2nc(NCC3CCCO3)c3ccccc3n2)c1 (centres undefined)
Nc1nc(SCc2ccccc2Cl)n[nH]1
COc1ccc(NC(=O)C(Br)C(C)C)cc1 (centres undefined)
CCC1(CC)NC(=O)N(Cc2nc3ccccc3s2)C1=O
COc1ccc(/C=C(\NC(=O)c2ccc(OCC(C)C)cc2)C(=O)OCc2ccco2)cc1
Cc1nc2nc[nH]n2c(=O)c1C/C=C/c1ccccc1
CCOC(=O)C1=C(C)NC(C)=C(C(=O)OCC)C1c1ccccn1
CN(c1ccccc1)S(=O)(=O)c1ccc(Cl)c(C(=O)OCC(N)=O)c1
O=C(COc1ccccc1[N+](=O)[O-])NC1CC1
CCNC(=S)NNC(=O)c1ccc2ncccc2c1
O=C(CCN1C(=O)c2ccncc2C1=O)Nc1cc(F)ccc1F
CCc1ccc(OCC(=O)OCC(=O)c2c(N)n(C)c(=O)n(C)c2=O)cc1
Cc1ccccc1OCCOc1ccc([N+](=O)[O-])cc1/C=N/n1cnnc1
CCOC(=O)c1cnc(SCc2nc(N)nc(Nc3ccc(OC)cc3)n2)nc1N
Cc1ccc(C(C)(C)C)c(OCCCCN2CCCC2)c1
Cc1cccc(N2CCC(NCc3c(C(=O)N4CCCCC4)nc4c(C)cccn34)CC2)c1
Cc1cccc(OCc2ccc(C(=O)Nc3ccc(F)cc3)cc2)c1
O=C(NCc1ccco1)c1ccc(NS(=O)(=O)c2cccc([N+](=O)[O-])c2)cc1
C/C(=N\N1CCN(Cc2ccc(C)cc2)CC1)c1ccco1
Cn1c(=O)n(Cc2ccco2)c(=N)c2c3c(sc21)CCCC3
C=CCn1c(Oc2ccc(C(=O)OC)cc2)nc2c1c(=O)n(C)c(=O)n2C
CCCOc1ccc(N2C(=O)CC(N(CCc3ccc(S(N)(=O)=O)cc3)C(C)=O)C2=O)cc1 (centres undefined)
Cn1c(=O)[nH]c(=O)c2c1nc(N1CCN(CCO)CC1)n2CCSc1nc2ccccc2s1
Cc1cc(C(=O)Nc2ccccc2N2CCOCC2)c2ccccc2n1
COc1ccc(CNC(=O)CN2CCC(n3nnc4cc(F)ccc43)CC2)cc1
N#CCc1ccc(OC(=O)c2cccnc2)cc1
COC(=O)c1ccc(CN2CCC(CO)(Cc3ccc(OC)cc3)CC2)cc1
COCOc1cc(OC)ccc1C(=O)/C=C/c1ccc([N+](=O)[O-])cc1
O=C(NNC(=S)NC1CCCCC1)c1ccccc1Cl
CC(=O)Nc1ccc(Nc2c([N+](=O)[O-])cc(S(C)(=O)=O)cc2[N+](=O)[O-])cc1
COc1ccc(/C=C(/NC(=O)c2ccc(C)cc2)c2nc3ccccc3[nH]2)cc1OC
CC(C(=O)N=Nc1c(O)n(C)c2ccc(Br)cc12)n1cnc2ccccc2c1=O (centres undefined)
CCOC(=O)NC(=O)C(=CNc1cccc(OC)c1)C(=O)NC(=O)OCC
CCCn1c(SCC(=O)N2CCc3ccccc32)nnc1-c1ccncc1
COc1ccc(NC(=S)N2CCCC(CO)C2)c(OC)c1 (centres undefined)
O=C(/C=C/c1cccs1)NCc1cccnc1
CN1CCN(C(=O)CCc2ncc(C(F)(F)F)cc2Cl)CC1
Cc1[nH][nH]c(=O)c1C(c1ccc2c(c1)OCO2)c1c(C)[nH][nH]c1=O
CN(C)c1cc[n+](Cc2ccccc2)cc1
Cc1ccc(-c2csc(NNC(=O)c3ccccc3)n2)cc1
CCCCCOC(=O)C1=C(C)Nc2nnnn2C1c1ccc(OC)c(OC)c1OC (centres undefined)
O=S(=O)(NCC1CCCO1)c1ccc2ccccc2c1 (centres undefined)
CCn1c(-c2ccncc2)n[nH]c1=S
CC(C)(c1ccccc1)c1ccc(OCCN)cc1
O=C(CSc1nnc2ccc(-c3ccncc3)nn12)N1CCCCC1
CC(CNc1ccc([N+](=O)[O-])c2cccnc12)Nc1c([N+](=O)[O-])cc(C(F)(F)F)cc1[N+](=O)[O-] (centres undefined)
CN1CCN(C(=O)/C(=C\c2ccc3c(c2)OCO3)NC(=O)c2cccs2)CC1
Cc1ccc(NC(=S)NCCN2CCOCC2)cc1
CCc1nc2oc3ccccc3c(=O)c2c(=O)n1Cc1ccc(OC)cc1
COc1cccc([C@@H]2Oc3ccc(Br)cc3C(=O)[C@H]2OC(=O)NCc2ccc3c(c2)OCO3)c1
CCOC(=O)Cn1c(=O)oc2cc(S(=O)(=O)NCC3CCCO3)ccc21 (centres undefined)
COc1ccc(C)cc1NC(=O)CSc1ccc(Cl)cc1
O=C(Nc1ccc2c(c1)OCO2)c1sc2cc(Cl)ccc2c1Cl
CC(C)N(Cc1nc(-c2ccc3c(c2)OCO3)no1)CC1CCC(=O)N1 (centres undefined)
COc1cc(OC)c(C(=O)N2CCCC2)cc1OC
CCOC(=O)C1=C(C)N=C2c3ccccc3C(=O)C2C1c1ccc(Br)cc1 (centres undefined)
Cc1ccnc(SCCn2c(Br)nc3c2c(=O)[nH]c(=O)n3C)n1
Cc1cc(C)n(CCNCc2c(C(=O)N3C[C@@H](C)O[C@@H](C)C3)nc3ccc(Cl)cn23)n1
CCOC(=O)C1=NO[C@@]2(C=C(Br)C(=O)[C@H]3O[C@H]32)C1
Cc1noc(C)c1COC(=O)COc1ccc(-c2ccccc2)cc1
CC(=O)Nc1ccc(NC(=S)NC(=O)c2ccc([N+](=O)[O-])c(C)c2)cc1
O=C(CCS(=O)(=O)c1ccccc1Cl)Nc1ccc(S(=O)(=O)Nc2ncccn2)cc1
CC(Sc1nnc2c(n1)C1CCC2(C)C1(C)C)C(=O)Nc1ccccc1 (centres undefined)
C=CCNC(=O)COC(=O)CNC(=O)c1cc(Cl)cc([N+](=O)[O-])c1
CCOC(=O)N1CCN(Cc2nc(Cc3cccc(C(F)(F)F)c3)no2)CC1
CCCC1NC(=S)NC(C)=C1C(C)=O (centres undefined)
NC(=O)c1nnsc1-c1ccc(-c2snnc2C(N)=O)cc1
O=C(Cl)c1ccccc1[N+](=O)[O-]
COc1ccc(Br)cc1C(=O)Nc1cccc(C)c1C
N/C(=N\OC(=O)COc1ccc([N+](=O)[O-])cc1)c1ccc(Br)cc1
O=C(c1ccc(F)cc1)c1cn(Cc2ccc(F)cc2)c2cc3c(cc2c1=O)OCCO3
O=C(c1ccccc1Cl)N(Cc1ccccc1F)N1C(=O)CCCC1=O
COCC(C)NC(=O)c1ccc(Cl)c(Cl)c1 (centres undefined)
Cc1ccc(-c2nnn(CC(=O)N(Cc3ccco3)C(C(=O)NC(C)(C)C)c3ccncc3)n2)o1 (centres undefined)
Cc1cccc(-n2cc(CN3CCN(C(=O)c4ncn[nH]4)CC3)c(-c3cccc(F)c3)n2)c1
OCC1(Cc2ccccc2)CCN(Cc2cc3ccccc3o2)CC1
CCOc1ccc(Cn2nnc(C(=O)NCc3ccccc3)c2N)cc1
CCN(C(=O)CSc1nc2ccccc2n1CC)C1CCS(=O)(=O)C1 (centres undefined)
CN(C)NC(=O)c1csnc1-c1c(Cl)cccc1Cl
Cc1cc(Cl)c(S(=O)(=O)NCC2CCCO2)cc1OCC(N)=O (centres undefined)

Potency, active:
Cc1cccc(-n2c(C)cc(/C=N/NC(N)=S)c2C)c1 3.16 µM
Cc1ccc2c(c1)C(c1ccccc1)N(C(=O)c1ccc(S(=O)(=O)N3CCOCC3)cc1)CC(=O)N2 (centres undefined) 7.94 µM
CCOC(=O)C1CCCN(C(=O)/C=C/c2ccc(OC)cc2)C1 (centres undefined) 22.4 µM
Cc1cc(C)c2c(-n3cccc3)c(C(=O)NNS(=O)(=O)c3ccc(F)cc3)sc2n1 2.24 µM
Cc1cccc(N2CCN(c3ccc(NC(=O)/C=C\C(=O)O)cc3)CC2)c1 25.1 µM
COc1ccc(NC(=O)CSc2ncnc3[nH]ncc23)cc1 11.2 µM
CCOC(=O)c1sc(/N=C/C2=C(O)CC(C)(C)CC2=O)c(C(=O)OCC)c1C 11.2 µM
CCOc1ccc(NS(=O)(=O)c2cc(C)c(C)cc2C)cc1 7.94 µM
O=C(N/N=C/c1sc(N2CCCCC2)nc1-c1cccs1)c1cccnc1 31.6 µM
O=C(N/N=C/C=C/c1ccco1)c1cccs1 2 µM
O=C1N=C(N2CCCC2)S/C1=C\c1cccc(Br)c1 25.1 µM
O=C(NNS(=O)(=O)c1ccc(Cl)cc1)C1CCN(Cc2ccccc2)CC1 22.4 µM
Cc1sc2nc(CC(N)=O)[nH]c(=O)c2c1-c1ccccc1 7.08 µM
S=c1[nH]nc(NCCc2ccccc2)s1 12.6 µM
Cc1nc(-c2ccc(Cl)cc2)sc1C(=O)CBr 12.6 µM
CCOc1ccc2nc(C(=O)N3CCCC(C)C3)sc2c1 (centres undefined) 14.1 µM
COCCCNC(=O)c1ccc(CNS(=O)(=O)c2ccc(NC(C)=O)cc2)cc1 4.47 µM
O=C(Oc1ccccc1C(=S)N1CCCCC1)c1cc([N+](=O)[O-])cc([N+](=O)[O-])c1 8.91 µM
O=c1c(O)c(Br)ccc2c(Br)c(O)c(O)c(O)c12 8.91 µM
COc1ccc(C(=O)CSc2nnc(COc3ccccc3)n2Cc2ccco2)cc1 8.91 µM
Nc1ccccc1Sc1cc(Cl)nnc1Cl 25.1 µM
CCOc1ccc(C(C)=O)cc1COC(=O)c1cnc(Cl)c(Cl)c1 0.708 µM
NC(=O)CC[C@@H]1NC(=O)[C@H](CO)NC(=O)c2cc([N+](=O)[O-])cc(I)c2NCC[C@@H](C(N)=O)NC1=O 12.6 µM
C=C(Cl)COC(=O)C1C2C=CC(C2)C1C(=O)O (centres undefined) 17.8 µM

activity, negative = inhibition, inactive:
COC(=O)C1=C(C(=O)OC)[C@@H]2N(C)c3ccccc3[C@@]23C[C@@H](C(=O)OC)N(S(=O)(=O)c2cccs2)C3=N1 0.268% [at 13.5 µM]

From PubChem BioAssay AID1030 (National Center for Advancing Translational Sciences (NCATS), 2008)
